Results filed as inconclusive are left out. The source made the active and inactive calls. Unless noted, calls follow the shape of the dose curve; as a rule, active = well fitted curve in the direction sought with a large enough effect in the repeat runs; inconclusive = weak or mixed curves; inactive = no such curve, though single readings can be large; an effect the other way counts as inactive or inconclusive.
Legend:
[1] = qHTS assay to identify small molecule antagonists of the thyroid receptor (TR) signaling pathway - cell viability counter screen (AID 743064); also: nearly all actives have a fitted effect of over 50% in size
Summary of the method: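 Rat GH3 pituitary tumor cells stably expressing two TR response elements driving luciferase were plated, rested 4 h, then dosed with library compounds and T3 (1 nM final). After 23.5 h at 37 °C, CellTiter-Fluor was added for 30 min and fluorescence recorded.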

[2] = qHTS assay to identify small molecule antagonists of the thyroid receptor (TR) signaling pathway (AID 743065); also: series mostly up to about 70 µM; nearly all actives have a fitted effect of over 55% in size
Summary of the method: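 GH3.TRE-Luc rat pituitary cells (two TREs driving luciferase) were dosed with compound, then stimulated with 1 nM T3 (final) for 23.5 h at 37 C. ONE-Glo luminescence was the read-out, with CellTiter-Fluor fluorescence as the cytotoxicity counter-screen.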

[3] = test system: thyroid hormone receptor (rat, GH3 cells); assay: qHTS assay to identify small molecule agonists of the thyroid receptor (TR) signaling pathway (AID 743066; calls by dose curve)
[4] = biological target: Estrogen receptor (Homo sapiens) (UniProt P03372); assay: qHTS assay to identify small molecule antagonists of the estrogen receptor alpha (ER-alpha) signaling pathway (AID 743069; active = well fitted curve in the direction sought with a large enough effect in the signal ratio in the repeat runs, not every such curve was filed as active; the % refers to the signal ratio)
Chain of Estrogen receptor (Homo sapiens) (P03372 whole entry, looked up): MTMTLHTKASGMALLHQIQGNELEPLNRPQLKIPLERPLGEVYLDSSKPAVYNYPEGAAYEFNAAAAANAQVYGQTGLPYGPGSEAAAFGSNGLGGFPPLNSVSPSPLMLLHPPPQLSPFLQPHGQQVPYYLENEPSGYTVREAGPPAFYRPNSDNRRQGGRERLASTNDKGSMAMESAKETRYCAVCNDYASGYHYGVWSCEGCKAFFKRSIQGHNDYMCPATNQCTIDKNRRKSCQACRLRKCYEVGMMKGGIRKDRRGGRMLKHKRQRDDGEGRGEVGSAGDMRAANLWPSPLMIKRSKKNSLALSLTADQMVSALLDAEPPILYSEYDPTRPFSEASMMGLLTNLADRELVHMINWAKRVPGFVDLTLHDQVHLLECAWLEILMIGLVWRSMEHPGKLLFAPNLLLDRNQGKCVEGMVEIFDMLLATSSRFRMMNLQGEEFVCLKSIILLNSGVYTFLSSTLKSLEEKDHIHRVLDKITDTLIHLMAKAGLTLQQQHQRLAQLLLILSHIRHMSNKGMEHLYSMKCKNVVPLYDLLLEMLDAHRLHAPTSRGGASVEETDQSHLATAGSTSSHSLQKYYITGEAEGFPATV
Summary of the method: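 In this cell-based reporter format, GripTite HEK293 cells harbouring ER-alpha-UAS-bla were grown overnight with 2% charcoal-stripped FBS, dosed with DMSO-dissolved compounds, then challenged with 17beta-estradiol. After 18 hr at 37C, beta-lactamase activity was detected by FRET fluorescence.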

[5] = qHTS assay to identify small molecule antagonists of the estrogen receptor alpha (ER-alpha) signaling pathway - cell viability counter screen (AID 743074; calls by dose curve; also: nearly all actives have a fitted effect of over 45% in size)
[6] = biological target: Estrogen receptor (Homo sapiens) (UniProt P03372); assay: qHTS assay to identify small molecule agonists of the estrogen receptor alpha (ER-alpha) signaling pathway (AID 743075; calls by dose curve)
[7] = biological target: Estrogen receptor (Homo sapiens) (UniProt P03372); assay: qHTS assay to identify small molecule agonists of the estrogen receptor alpha (ER-alpha) signaling pathway using the BG1 cell line (AID 743079); also: nearly all actives have a fitted effect of over 20% in size
[8] = qHTS assay to identify small molecule antagonists of the estrogen receptor alpha (ER-alpha) signaling pathway using the BG1 cell line (AID 743080; calls by dose curve;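 also: BG1 cells stimulated with 17beta-estradiol alongside compound; series mostly up to about 70 µM; nearly all actives have a fitted effect of over 25% in size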)
Summary of the method: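 Luciferase inhibition measured with ONE-Glo after 30 min at RT in BG1Luc4E2 cells given test compounds and 17beta-estradiol for 21.5 h at 37 C; CellTiter-Fluor viability read in the same wells beforehand.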

[9] = qHTS assay to identify small molecule antagonists of the estrogen receptor alpha (ER-alpha) signaling pathway using the BG1 cell line - cell viability counter screen (AID 743081);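 also: compound given together with 17beta-estradiol as the ER stimulus; series mostly up to about 70 µM; nearly all actives have a fitted effect of over 45% in size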
Aromatase (Homo sapiens) = Aromatase (Homo sapiens) (UniProt P11511); assay: qHTS assay to identify aromatase inhibitors (AID 743083); also: series mostly up to about 70 µM; nearly all actives have a fitted effect of over 55% in size
Chain of Aromatase (Homo sapiens) (P11511 whole entry, looked up): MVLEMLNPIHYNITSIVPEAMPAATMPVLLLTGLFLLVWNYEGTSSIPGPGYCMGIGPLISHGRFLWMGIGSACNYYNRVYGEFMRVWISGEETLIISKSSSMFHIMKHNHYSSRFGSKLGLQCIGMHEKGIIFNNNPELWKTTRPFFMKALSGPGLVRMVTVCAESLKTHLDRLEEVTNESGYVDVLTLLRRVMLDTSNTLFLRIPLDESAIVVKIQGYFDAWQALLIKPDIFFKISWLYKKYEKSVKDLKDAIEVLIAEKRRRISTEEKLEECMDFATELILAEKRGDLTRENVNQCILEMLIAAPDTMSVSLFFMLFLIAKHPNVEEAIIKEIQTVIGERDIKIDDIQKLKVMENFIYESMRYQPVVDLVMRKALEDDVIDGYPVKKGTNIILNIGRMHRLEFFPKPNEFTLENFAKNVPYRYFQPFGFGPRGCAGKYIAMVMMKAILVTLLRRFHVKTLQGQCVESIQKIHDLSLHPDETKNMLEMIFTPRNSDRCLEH

[10] = qHTS assay to identify aromatase inhibitors - cell viability counter screen (AID 743084);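 also: cells stimulated with testosterone during compound exposure; nearly all actives have a fitted effect of over 55% in size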
[11] = biological target: Aryl hydrocarbon receptor (Homo sapiens) (UniProt P35869); assay: qHTS assay to identify small molecule that activate the aryl hydrocarbon receptor (AhR) signaling pathway (AID 743085);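 also: HG2L7.5c1 human HepG2 liver cells with stably integrated DRE-driven firefly reporter; series mostly up to about 70 µM; nearly all actives have a fitted effect of over 15% in size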
Chain of Aryl hydrocarbon receptor (Homo sapiens) (P35869 whole entry, looked up): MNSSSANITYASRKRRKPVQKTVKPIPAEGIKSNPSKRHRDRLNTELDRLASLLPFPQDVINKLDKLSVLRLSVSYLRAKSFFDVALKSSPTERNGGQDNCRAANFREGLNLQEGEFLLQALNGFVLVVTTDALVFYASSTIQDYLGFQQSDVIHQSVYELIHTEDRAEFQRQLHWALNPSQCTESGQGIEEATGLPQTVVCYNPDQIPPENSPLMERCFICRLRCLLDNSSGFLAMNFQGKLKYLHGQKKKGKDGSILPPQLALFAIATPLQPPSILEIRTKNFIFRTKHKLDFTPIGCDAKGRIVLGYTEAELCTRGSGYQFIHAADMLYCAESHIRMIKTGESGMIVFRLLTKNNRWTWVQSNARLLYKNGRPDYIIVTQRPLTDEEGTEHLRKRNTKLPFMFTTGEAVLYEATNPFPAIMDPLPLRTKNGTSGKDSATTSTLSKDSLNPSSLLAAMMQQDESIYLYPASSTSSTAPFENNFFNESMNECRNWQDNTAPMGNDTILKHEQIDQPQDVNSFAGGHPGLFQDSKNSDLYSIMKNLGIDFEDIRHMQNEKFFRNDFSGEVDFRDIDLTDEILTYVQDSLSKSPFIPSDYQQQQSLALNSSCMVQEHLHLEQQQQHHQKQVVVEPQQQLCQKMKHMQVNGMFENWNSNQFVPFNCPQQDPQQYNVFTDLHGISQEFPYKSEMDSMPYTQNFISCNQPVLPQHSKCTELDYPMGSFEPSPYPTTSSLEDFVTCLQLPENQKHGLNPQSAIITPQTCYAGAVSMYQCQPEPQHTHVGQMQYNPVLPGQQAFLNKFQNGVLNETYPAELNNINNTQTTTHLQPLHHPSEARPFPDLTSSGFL
Summary of the method: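 Compounds were tested in HepG2 hepatocellular carcinoma cells harbouring a stably integrated luciferase gene under control of 20 DREs. Increased reporter signal after 24 h treatment at 37C was taken as AhR activation.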

[12] = qHTS assay to identify small molecule that activate the aryl hydrocarbon receptor (AhR) signaling pathway - cell viability counter screen (AID 743086);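 also: HepG2 liver cells carrying the AhR DRE luciferase reporter; series mostly up to about 70 µM; nearly all actives have a fitted effect of over 45% in size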
Summary of the method: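 HepG2-AhR-luc (HG2L7.5c1) cells, 4000/well, treated 24 h at 37 C with compound; viability measured as CellTiter-Fluor fluorescence after 30 min in the same wells as the luciferase read.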

[13] = biological target: Peroxisome proliferator-activated receptor gamma (Homo sapiens) (UniProt P37231); assay: qHTS assay to identify small molecule agonists of the peroxisome proliferator-activated receptor gamma (PPARg) signaling pathway (AID 743094; active = well fitted activation curve with a large enough effect in the signal ratio in the repeat runs, not every such curve was filed as active; the % refers to the signal ratio)
Chain of Peroxisome proliferator-activated receptor gamma (Homo sapiens) (P37231 whole entry, looked up): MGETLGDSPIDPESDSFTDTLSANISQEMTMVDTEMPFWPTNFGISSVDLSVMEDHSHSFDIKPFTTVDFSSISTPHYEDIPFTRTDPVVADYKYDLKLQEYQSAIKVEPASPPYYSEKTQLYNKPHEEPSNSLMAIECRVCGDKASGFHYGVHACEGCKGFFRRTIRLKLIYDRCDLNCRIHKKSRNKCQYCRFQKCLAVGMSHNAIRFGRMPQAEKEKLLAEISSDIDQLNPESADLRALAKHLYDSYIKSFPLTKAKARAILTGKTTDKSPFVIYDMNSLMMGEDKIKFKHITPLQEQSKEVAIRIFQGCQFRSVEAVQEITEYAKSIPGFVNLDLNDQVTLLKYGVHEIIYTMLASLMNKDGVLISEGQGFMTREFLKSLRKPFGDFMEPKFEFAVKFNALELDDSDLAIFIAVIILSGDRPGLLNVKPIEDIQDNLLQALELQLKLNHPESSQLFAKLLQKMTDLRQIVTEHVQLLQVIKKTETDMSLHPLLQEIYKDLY
Summary of the method: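 Fluorescence-based beta-lactamase readout in HEK293H PPARg UAS-bla cells after 17 h compound exposure (37C) and 1 h B/G FRET substrate incubation at room temperature.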

[14] = biological target: Peroxisome proliferator-activated receptor gamma (Homo sapiens) (UniProt P37231); assay: qHTS assay to identify small molecule antagonists of the peroxisome proliferator-activated receptor gamma (PPARg) signaling pathway (AID 743191; calls by dose curve; also: series mostly up to about 63 µM; nearly all actives have a fitted effect of over 30% in size)
Summary of the method: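 GeneBLAzer PPARg UAS-bla HEK293H cells, 5 h post-plating, exposed to compounds 17 h at 37C. LiveBLAzer B/G FRET substrate added for 1 h at room temperature; beta-lactamase reporter read by fluorescence intensity.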

[15] = qHTS assay to identify small molecule antagonists of the peroxisome proliferator-activated receptor gamma (PPARg) signaling pathway - cell viability counter screen (AID 743194); also: nearly all actives have a fitted effect of over 55% in size
Summary of the method: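 Cytotoxicity counter screen in PPARg-bla HEK293H cells, same wells as reporter assay. Compounds plus 50 nM rosiglitazone (final) for 17 h at 37 C, then viability read by CellTiter-Glo luminescence.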

[16] = qHTS assay for small molecule agonists of the antioxidant response element (ARE) signaling pathway - cell viability counter screen (AID 743203; calls by dose curve; also: nearly all actives have a fitted effect of over 55% in size)
Summary of the method: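 Parallel cytotoxicity read-out for the ARE-bla screen: HepG2 reporter cells, 16 hrs with compounds, then CellTiter-Glo luminescence.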

[17] = qHTS assay for small molecule activators of the heat shock response signaling pathway - cell viability counter screen (AID 743209); also: nearly all actives have a fitted effect of over 50% in size
Summary of the method: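 To flag cytotoxic compounds, HSE-bla HeLa cells plated at 1500 cells/well were dosed for 5 h at 37 C, followed by the reporter FRET read and then CellTiter-Glo, with luminescence recorded 30 min after reagent addition.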

[18] = qHTS assay for small molecule activators of the heat shock response signaling pathway (AID 743210; active = well fitted activation curve with a large enough effect in the signal ratio in the repeat runs, with a control signal flat, not every such curve was filed as active; the % refers to the signal ratio;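 also: HeLa cells with beta-lactamase reporter driven by heat shock elements; series mostly up to about 63 µM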)
Summary of the method: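 Following overnight attachment, HSE-bla HeLa cells received test compounds for 5 h at 37 C; beta-lactamase activity was then detected via FRET substrate fluorescence.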

[19] = qHTS assay for small molecule agonists of the antioxidant response element (ARE) signaling pathway (AID 743202; active = well fitted activation curve with a large enough effect in the signal ratio in the repeat runs, not every such curve was filed as active; the % refers to the signal ratio)
Summary of the method: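 HepG2 ARE-bla cells; 16 h treatment at 37 C; FRET-based beta-lactamase fluorescence read after 2 h substrate incubation at room temperature.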

Measured: Potency

CC1(C)NC(=O)NC1=O
not listed: [19]
inactive: all other assays above

COCCCN
not listed: [11] | [14]
inactive: all other assays above

CCOCC(=O)O
not listed: [19]
inactive: all other assays above

CCO[Si](CCC#N)(OCC)OCC
not listed: [11]
inactive: all other assays above

Cc1ccc2ncccc2c1
inactive: all assays above

CCCCCCO
not listed: [7] | [19]
inactive: all other assays above

O=C(OCC1CCC2OC2C1)C1CCC2OC2C1 (stereo unspecified)
not listed: [19]
inactive: all other assays above

CC(=O)OCc1ccccc1
not listed: [19]
inactive: all other assays above

Source: PubChem BioAssay (Tox21)
